# KDM5B inhibitor: Primary screen for KDM5B Histone Demethylases FDH-coupled qHTS. Potency, µM (doses to about 57.7 µM), hits mostly inhibitors. KDM5B demethylase, FDH-coupled NADH fluorescence (FDH is formaldehyde dehydrogenase). 220,000 tested, 2.6% active. AID 1347165, 2019. Lysine-specific demethylase 5B (Homo sapiens), Q9UGL1; active means well fitted inhibition curve with a large enough effect; further: 0% is about no effect; nearly all actives have a fitted effect of over 70% in size
#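 Measured: NADH fluorescence change, 30 min, RT. System: KDM5BΔAP 200 nM final, H3K4me3 peptide, α-KG, Fe(II), ascorbate, NAD⁺ plus FDH, pH 7.5 HEPES. Compounds: titrated, 10 min pre-incubation with enzyme.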
# * marks the source's active call; other numbers are inactive results; i = inactive. Only a selection was taken, and hits are over-represented in it overall. Potency means the concentration at half of the fitted maximal effect.
SMILES,KDM5B inhibitor
N#C/C(=C/c1ccc(SC(F)(F)F)cc1)C(=O)NC1CC1,i
O=C(CCC1CCCN(Cc2cccnc2)C1)Nc1ccccc1F (centres undefined),i
C[N+]1(CC(=O)OCCCC2CCCCC2)CCOCC1,i
OC[C@@H]1O[C@H](CN(Cc2cccc(Cl)c2)Cc2cccc(Cl)c2)[C@H](N2CCN(c3ccccn3)CC2)[C@@H]1O,25µM*
COc1cccc(C(=O)NC2CCN(c3cc(-c4cccs4)[nH]n3)CC2)c1OC,i
COc1ncccc1-c1cnc2n[nH]c(-c3ccccc3C)c2n1,40µM*
O=C(Nc1ccc(Cl)cc1)c1ccc2c(c1)n(Cc1ccccc1)c(=O)c1ccnn12,20µM*
Cc1oc(-c2ccccc2)nc1CC(=O)NCC1(N2CCOCC2)CCCCC1,i
Cc1ccc(Cn2c(C3CCN(C(=O)c4ccc(C(C)(C)C)cc4)CC3)n[nH]c2=O)cc1,i
CN(CCS(=O)(=O)c1ccccc1)Cc1ccccc1,i
CNC(=O)c1ccc(OCc2nc(C(C)C)no2)cc1,i
O=c1cc(-c2ccccn2)oc2c(NC3CCOCC3)nccc12,32µM*
O=C1CN(C(=O)COc2ccc(F)cc2F)c2ccccc2N1,i
CC(Sc1ccc2c(c1)OCCCO2)C(=O)Nc1ccc2ccccc2c1 (centres undefined),i
COc1cccc(NC(=O)c2c(-c3ccccc3)oc3ccc(OC)cc23)c1,i
COc1ccc(F)cc1-c1ncc2c(n1)OCCN(c1cccc(C(F)(F)F)c1)C2=O,40µM*
O=[N+]([O-])c1ccccc1S(=O)(=O)NCc1cccs1,i
O=C(NCc1ccccc1)[C@@H]1Cc2nc[nH]c2CN1Cc1ccc(Cl)cc1,i
Cc1ccc(C)c(C(=O)NCc2nnc3c(-c4nc(C5CC5)no4)cccn23)c1,25µM*
O=C(NCCc1ccccc1)Nc1ccc(Cl)cc1F,i
CC(C)NC(=O)c1ccccc1Cl,i
CC(C)(C)c1nnc2sc(-c3c[nH]c4ccccc34)nn12,i
CN(C)C[C@@H]1CN(Cc2ccccc2)C[C@H]1NS(=O)(=O)c1cccnc1,i
CC(C)OCCSc1nnc(-c2nn(Cc3ccccc3)c(=O)c3ccccc23)o1,i
COc1ccc(OC)c(CN2CCNc3cc(-c4ccccc4)ncc3C2)c1,i
SMILES,KDM5B inhibitor
O=C(/C=C/c1ccccc1)OCCCc1ccccc1,i
COc1cccc(SCC(=O)c2ccc3c(c2)CCC(=O)N3)c1,i
CCCNC(=O)Cn1cccc1-c1nc(-c2ccc(F)c(Br)c2)no1,i
O=C1OCC2=C1C(c1ccc3c(c1)OCO3)CC(=O)N2c1ccccc1 (centres undefined),i
O=C(COC(=O)C12CC3CC(CC(Cl)(C3)C1)C2)Nc1ccc(Cl)cc1[N+](=O)[O-],i
COCCNC(=O)c1cc(-c2ccc(OC)cc2)nc2c1c(C1CCCN1)nn2C (centres undefined),79µM*
O=C(NC1CCN(Cc2cccc(C(F)(F)F)c2)CC1)C1CCCCC1,i
O=C(Nc1ccccc1C(F)(F)F)C12CC3CC(CC(Cl)(C3)C1)C2,i
Cn1c(=O)c2nc(SCC(=O)O)n(Cc3ccccc3)c2n(C)c1=O,i
CCOC(=O)c1oc2cc(OC(=O)CC)ccc2c(=O)c1-c1nc2ccccc2s1,i
COc1ccccc1CC(=O)NCC(=O)N1CCN(c2ccccn2)CC1,25µM*
Cc1ccc(/C=C/C(=O)N/N=C/c2ccccc2)cc1,i
Cc1ccccc1-c1noc(-c2ccccc2C(=O)NCC2CCCO2)n1 (centres undefined),i
COc1cccc(CN2CCc3nc(C4CC4)nc(-c4ccc(O)cc4)c3C2)c1,i
CNS(=O)(=O)Cc1cccc(CNC(=O)c2cccc(F)c2)c1,i
CS(=O)(=O)N1C[C@@H]2OCC(=O)N(Cc3ccccc3)[C@@H]2C1,i
Cc1nn(CC(O)COc2cccc(Br)c2)c(=O)c2ccccc12 (centres undefined),i
COCCOC1CN(C2CCN(C(=O)c3ccc(OC)cc3)CC2)C12CCCCC2 (centres undefined),i
CN1C(=O)c2cccn2CC1CNC(=O)c1cccc2nccnc12 (centres undefined),i
CN1c2cccnc2CN(C2CCCCC2)CC[C@H]1CO,i
O=C(Cn1cccc1-c1nc(-c2ccc3c(c2)OCO3)no1)NCCc1ccc(Cl)cc1,i
O=C(Nc1ccc(F)cc1)c1ccn2cncc2c1,35µM*
O=C(O)C(c1c[nH]c2ccc(Cl)cc12)N1CCN(Cc2ccc(Cl)cc2Cl)CC1 (centres undefined),i
CCOC(=O)C(C(=O)OCC)C(C(=O)OCC)(C(=O)OCC)C(C(=O)OCC)C(=O)OCC,i
CCCC(C(=O)NCc1ccccn1)c1ccccc1 (centres undefined),i
SMILES,KDM5B inhibitor
CCc1ccc(N2CC(c3noc(-c4cc(OC)c(OC)c(OC)c4)n3)CC2=O)cc1 (centres undefined),32µM*
O=C1NCCCCCCN(C(=O)C2CCC2)[C@H]2C[C@H](c3nc(-c4cccnc4)no3)C[C@@H]12,i
C=CCN1C(=O)COc2ccc(NC(=O)c3cc(=O)c4c(C)cc(C)cc4o3)cc21,i
O=C1CC2(CCN(Cc3ccc(C(F)(F)F)cc3)CC2)Oc2cc(Cl)ccc21,i
Cc1c(Cl)cccc1NC(=O)COc1ncnc2ccccc12,i
COc1ccc(-c2ncc3c(n2)OCCN(c2ccccc2)C3=O)cc1F,28µM*
O=C(CS(=O)(=O)c1ccc(F)cc1)N1CCOCC1,i
CCCCN1CCN(C(=O)CCc2cc3ccc(C)cc3[nH]c2=O)CC1,i
CC(NC(=O)CSc1nnc(COc2ccccc2Cl)n1C)c1cccc2ccccc12 (centres undefined),i
COc1ccc(-c2[nH]nc3ncc(-c4cccnc4)nc23)cc1F,i
CCNc1nc2c(c(=O)[nH]c(=O)n2C)n1CCOc1ccccc1,i
Cc1ccc(C)c(-c2cc3c(=O)n(CCNC(=O)c4ccccc4Cl)ccn3n2)c1,i
COC(=O)[C@@H]1Cc2nc[nH]c2CN1Cc1ccc(Cl)cc1,32µM*
CC(=O)N1CC(CO)C2(CCN(C(=O)c3cccc(C#N)c3)CC2)C1 (centres undefined),i
CC(C)C(NC(=O)c1nn(C)c(=O)c2ccccc12)c1ccccc1 (centres undefined),i
Cc1nn(-c2ccc(F)cc2)c(Oc2ccccc2F)c1CCC(=O)NCC(C)C,i
Cc1nccn1CCNC(=O)c1ccc(CC2CCN(S(C)(=O)=O)CC2)cc1,i
COc1cc(-c2ccc(-c3nc(CC(C)C)no3)cn2)cc(OC)c1OC,i
CC1(COc2ccccc2)COc2ccc(C(=O)NCCc3cnc[nH]3)cc2N1 (centres undefined),35µM*
Cc1ccc(CC(=O)NC(C)C(=O)N2CCN(c3ccccn3)CC2)cc1 (centres undefined),28µM*
CCOC(=O)Cc1nnc(SC(C)C(=O)Nc2cc(Cl)ccc2C)n1C (centres undefined),i
C[C@@H]1CN(C(=O)c2ccc3c(c2)NC(C)(COCC2CC2)CO3)C[C@H](C)O1 (some centres undefined),i
COc1cccc(-c2ccc3c(n2)c(=O)ncn3CC2CC2)c1,i
